# Data from the supplement of paper PMC8728848.
# This excerpt belongs to a sample that is enriched for the strongest signals.
# Key:
# Assay in all cases: glycan array binding signal (z-score within array); higher = stronger binding
# Conditions in all cases: glycan notation: IUPAC condensed, linker removed
# [1] = biological target: Fuc(a1-2)Gal(b1-3)GalNAc(a1-3)[Fuc(a1-2)]Gal(b1-4)GlcNAc
# Summary of the method: (§1)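 Glycan array data came from 3228 arrays in the Consortium for Functional Glycomics database, and only arrays with an available protein sequence were kept. Glycan names were put into IUPAC-condensed notation, and columns mapping to the same glycan were averaged. The binding signal is a within-array Z-score, averaged across arrays of one protein sequence run at different concentrations or buffers and across linkers. A negative Z-score can be read as non-binding.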
# [2] = biological target: Fuc(a1-2)Gal(b1-3)GlcNAc(b1-2)Man(a1-3)[Fuc(a1-2)Gal(b1-3)GlcNAc(b1-2)Man(a1-6)]Man(b1-4)GlcNAc(b1-4)[Fuc(a1-6)]GlcNAc
# Summary of the method: as §1
# [3] = biological target: Fuc(a1-2)Gal(b1-3)GlcNAc(b1-3)Gal(b1-4)Glc
# Summary of the method: as §1
# [4] = biological target: Fuc(a1-2)Gal(b1-3)GlcNAc(b1-3)[Gal(b1-4)GlcNAc(b1-6)]Gal(b1-4)Glc
# Summary of the method: as §1
# [5] = biological target: Fuc(a1-2)Gal3S(b1-4)GlcNAc
# Summary of the method: as §1
# [6] = biological target: Fuc(a1-2)[Gal(a1-3)]Gal(b1-3)GlcNAc(b1-2)Man(a1-3)[Fuc(a1-2)[Gal(a1-3)]Gal(b1-3)GlcNAc(b1-2)Man(a1-6)]Man(b1-4)GlcNAc(b1-4)[Fuc(a1-6)]GlcNAc
# Summary of the method: as §1
# [7] = biological target: Fuc(a1-2)[Gal(a1-3)]Gal(b1-4)GlcNAc(b1-3)[Fuc(a1-2)[Gal(a1-3)]Gal(b1-4)GlcNAc(b1-6)]GalNAc
# Summary of the method: as §1
# [8] = biological target: Fuc(a1-2)[Gal(a1-3)]Gal(b1-4)[Fuc(a1-3)]GlcNAc(b1-3)GalNAc
# Summary of the method: as §1
# [9] = biological target: Fuc(a1-2)[GalNAc(a1-3)]Gal
# Summary of the method: as §1
# [10] = biological target: Fuc(a1-2)[GalNAc(b1-3)]Gal
# Summary of the method: as §1
# [11] = biological target: Fuc(a1-3)[Gal(b1-4)]GlcNAc(b1-2)Man
# Summary of the method: as §1
# [12] = biological target: Fuc(a1-3)[Gal(b1-4)]GlcNAc(b1-3)Gal(b1-4)[Fuc(a1-3)]GlcNAc
# Summary of the method: as §1
# [13] = biological target: Fuc(a1-3)[Gal(b1-4)]GlcNAc(b1-3)Gal(b1-4)[Fuc(a1-3)]GlcNAc(b1-3)Gal(b1-4)[Fuc(a1-3)]GlcNAc
# Summary of the method: as §1
# [14] = biological target: Fuc(a1-3)[Gal(b1-4)]GlcNAc(b1-3)GalNAc
# Summary of the method: as §1
# Fuc(a1-4)GlcNAc = biological target: Fuc(a1-4)GlcNAc
# Summary of the method: as §1
# Gal(a1-3)Gal(b1-3)GlcNAc = biological target: Gal(a1-3)Gal(b1-3)GlcNAc
# Summary of the method: as §1
# [15] = biological target: Gal(a1-3)Gal(b1-4)GlcNAc(b1-2)Man(a1-3)[Gal(a1-3)Gal(b1-4)GlcNAc(b1-2)Man(a1-6)]Man(b1-4)GlcNAc(b1-4)GlcNAc
# Summary of the method: as §1
# [16] = biological target: Gal(a1-3)[Gal(a1-4)]Gal(b1-4)GlcNAc
# Summary of the method: as §1
# [17] = biological target: Gal(b1-3)GalNAc(b1-4)[Neu5Ac(a2-3)]Gal(b1-4)Glc
# Summary of the method: as §1
# Gal(b1-3)GlcNAc(b1-2)Man = biological target: Gal(b1-3)GlcNAc(b1-2)Man
# Summary of the method: as §1
# [18] = biological target: Gal(b1-3)GlcNAc(b1-2)Man(a1-3)[GlcNAc(b1-4)][Gal(b1-3)GlcNAc(b1-2)Man(a1-6)]Man(b1-4)GlcNAc(b1-4)GlcNAc
# Summary of the method: as §1
# [19] = biological target: Gal(b1-3)GlcNAc(b1-3)Gal(b1-3)GlcNAc
# Summary of the method: as §1
# Gal(b1-4)Glc = biological target: Gal(b1-4)Glc
# Summary of the method: as §1
# Gal(b1-4)GlcNAc(b1-2)Man = biological target: Gal(b1-4)GlcNAc(b1-2)Man
# Summary of the method: as §1
# [20] = biological target: Gal(b1-4)GlcNAc(b1-2)[Gal(b1-4)GlcNAc(b1-4)]Man(a1-3)[Gal(b1-4)GlcNAc(b1-2)Man(a1-6)]Man(b1-4)GlcNAc(b1-4)GlcNAc
# Summary of the method: as §1
# [21] = biological target: Gal(b1-4)GlcNAc(b1-3)Gal(b1-4)GlcNAc
# Summary of the method: as §1
# [22] = biological target: Gal(b1-4)GlcNAc(b1-3)Gal(b1-4)GlcNAc(b1-3)Gal(b1-4)GlcNAc(b1-2)Man(a1-3)[Gal(b1-4)GlcNAc(b1-3)Gal(b1-4)GlcNAc(b1-3)Gal(b1-4)GlcNAc(b1-2)Man(a1-6)]Man(b1-4)GlcNAc(b1-4)[Fuc(a1-6)]GlcNAc
# Summary of the method: as §1
# [23] = biological target: Gal(b1-4)GlcNAc(b1-3)Gal(b1-4)GlcNAc(b1-3)[Gal(b1-4)GlcNAc(b1-3)Gal(b1-4)GlcNAc(b1-6)]GalNAc
# Summary of the method: as §1
# [24] = biological target: Gal3S(b1-4)[Fuc(a1-3)]GlcNAc
# Summary of the method: as §1
# GalNAc(a1-3)GalNAc = biological target: GalNAc(a1-3)GalNAc
# Summary of the method: as §1
# [25] = biological target: GalNAc(a1-3)GalNAc(b1-3)Gal(a1-4)Gal(b1-4)GlcNAc
# Summary of the method: as §1
# GalNAc(b1-4)GlcNAc = biological target: GalNAc(b1-4)GlcNAc
# Summary of the method: as §1
# [26] = biological target: GalNAc(b1-4)GlcNAc(b1-2)Man(a1-3)[GalNAc(b1-4)GlcNAc(b1-2)Man(a1-6)]Man(b1-4)GlcNAc(b1-4)GlcNAc
# Summary of the method: as §1
# GalNAc(b1-4)GlcNAc6S = biological target: GalNAc(b1-4)GlcNAc6S
# Summary of the method: as §1
# [27] = biological target: GlcNAc(b1-2)[GlcNAc(b1-4)]Man(a1-3)[GlcNAc(b1-4)][GlcNAc(b1-2)Man(a1-6)]Man(b1-4)GlcNAc(b1-4)GlcNAc
# Summary of the method: as §1
# [28] = biological target: GlcNAc(b1-3)Gal(b1-4)GlcNAc(b1-6)[GlcNAc(b1-3)Gal(b1-3)]GalNAc
# Summary of the method: as §1
# [29] = biological target: GlcNAc(b1-3)[GlcNAc(b1-6)]Gal(b1-4)GlcNAc
# Summary of the method: as §1
# [30] = biological target: Man(a1-2)Man(a1-6)[Man(a1-3)]Man(a1-6)[Man(a1-2)Man(a1-2)Man(a1-3)]Man(b1-4)GlcNAc(b1-4)GlcNAc
# Summary of the method: as §1
# Man(a1-3)[Man(a1-6)]Man = biological target: Man(a1-3)[Man(a1-6)]Man
# Summary of the method: as §1
# [31] = biological target: Man(a1-3)[Man(a1-6)]Man(a1-6)[Man(a1-2)Man(a1-3)]Man(b1-4)GlcNAc(b1-4)GlcNAc
# Summary of the method: as §1
# [32] = biological target: Man(a1-3)[Man(a1-6)]Man(a1-6)[Man(a1-3)]Man(b1-4)GlcNAc(b1-4)GlcNAc
# Summary of the method: as §1
# [33] = biological target: Neu5Ac(a2-3)Gal(b1-3)GalNAc
# Summary of the method: as §1
# [34] = biological target: Neu5Ac(a2-3)Gal(b1-3)[Fuc(a1-4)]GlcNAc(b1-3)Gal(b1-4)[Fuc(a1-3)]GlcNAc
# Summary of the method: as §1
# [35] = biological target: Neu5Ac(a2-3)Gal(b1-4)GlcNAc6S
# Summary of the method: as §1
# [36] = biological target: Neu5Ac(a2-3)Gal(b1-4)[Fuc(a1-3)]GlcNAc(b1-3)Gal
# Summary of the method: as §1
# [37] = biological target: Neu5Ac(a2-3)Gal(b1-4)[Fuc(a1-3)]GlcNAc(b1-3)GalNAc
# Summary of the method: as §1
# [38] = biological target: Neu5Ac(a2-3)[GalNAc(b1-4)]Gal(b1-4)Glc
# Summary of the method: as §1
# [39] = biological target: Neu5Ac(a2-6)Gal(b1-4)GlcNAc(b1-2)[Neu5Ac(a2-6)Gal(b1-4)GlcNAc(b1-6)]Man(a1-6)[Neu5Ac(a2-6)Gal(b1-4)GlcNAc(b1-2)Man(a1-3)][GlcNAc(b1-4)]Man(b1-4)GlcNAc(b1-4)GlcNAc
# Summary of the method: as §1
# [40] = biological target: Neu5Ac(a2-6)Gal(b1-4)GlcNAc(b1-3)Gal(b1-4)GlcNAc(b1-3)Gal(b1-4)GlcNAc(b1-2)Man(a1-3)[Neu5Ac(a2-6)Gal(b1-4)GlcNAc(b1-3)Gal(b1-4)GlcNAc(b1-3)Gal(b1-4)GlcNAc(b1-2)Man(a1-6)]GalNAc
# Summary of the method: as §1
# [41] = biological target: Neu5Ac(a2-8)Neu5Ac(a2-3)[GalNAc(b1-4)]Gal(b1-4)Glc
# Summary of the method: as §1
binder,measurement,setting,value
SP16665A-bot-344-23-344 (Bacteroides ovatus) (protein) SDNEFPDFDYQTVYFANQYGLRTIELGESEFVDNTLDNQHKMVIKAAWGGGYTNRNNVVINFKVDESLCDNLYFKDTDQPLVPMPASYYTLASDRIAIPKGQIMAGVEVQLTDDFFADEKSISENYVIPLLMTNVQGADSILQGKPVVENPVLTNAGDWSILPQNFVLYAVKYVNPWHGEYLRRGIDHATVAGTSKDIIRHEQFVENDEVVNISTKSMKDNLLTLKTKDESGKDISYTVRLSFAEDGSCTVHSGSQNVVVSGSGKFVSKGEKNSLGGKDRNAIYLDYTVNLTDNNIQLATKDTLVLRTRNVYGGKSLEVVRK,glycan array binding signal (z-score),[1],-0.235
same,glycan array binding signal (z-score),[2],0.285
same,glycan array binding signal (z-score),[3],-0.208
same,glycan array binding signal (z-score),[4],-0.461
same,glycan array binding signal (z-score),[5],0.29
same,glycan array binding signal (z-score),[6],-0.333
same,glycan array binding signal (z-score),[7],8.34
same,glycan array binding signal (z-score),[8],-0.571
same,glycan array binding signal (z-score),[9],-0.372
same,glycan array binding signal (z-score),[10],-0.266
same,glycan array binding signal (z-score),[11],0.187
same,glycan array binding signal (z-score),[12],-0.237
same,glycan array binding signal (z-score),[13],0
same,glycan array binding signal (z-score),[14],-0.329
same,glycan array binding signal (z-score),Fuc(a1-4)GlcNAc,19.1
same,glycan array binding signal (z-score),Gal(a1-3)Gal(b1-3)GlcNAc,0.959
same,glycan array binding signal (z-score),[15],0.709
same,glycan array binding signal (z-score),[16],1.28
same,glycan array binding signal (z-score),[17],-0.5
same,glycan array binding signal (z-score),Gal(b1-3)GlcNAc(b1-2)Man,2.76
same,glycan array binding signal (z-score),[18],-0.153
same,glycan array binding signal (z-score),[19],0.024
same,glycan array binding signal (z-score),Gal(b1-4)Glc,-0.451
same,glycan array binding signal (z-score),Gal(b1-4)GlcNAc(b1-2)Man,1.02
same,glycan array binding signal (z-score),[20],-0.051
same,glycan array binding signal (z-score),[21],-0.125
same,glycan array binding signal (z-score),[22],2.77
same,glycan array binding signal (z-score),[23],0.116
same,glycan array binding signal (z-score),[24],-0.285
same,glycan array binding signal (z-score),GalNAc(a1-3)GalNAc,1.35
same,glycan array binding signal (z-score),[25],-0.21
same,glycan array binding signal (z-score),GalNAc(b1-4)GlcNAc,1.18
same,glycan array binding signal (z-score),[26],1.54
same,glycan array binding signal (z-score),GalNAc(b1-4)GlcNAc6S,-0.085
same,glycan array binding signal (z-score),[27],1.11
same,glycan array binding signal (z-score),[28],-0.227
same,glycan array binding signal (z-score),[29],-0.304
same,glycan array binding signal (z-score),[30],-0.087
same,glycan array binding signal (z-score),Man(a1-3)[Man(a1-6)]Man,-0.441
same,glycan array binding signal (z-score),[31],0.003
same,glycan array binding signal (z-score),[32],-0.618
same,glycan array binding signal (z-score),[33],1.94
same,glycan array binding signal (z-score),[34],0.438
same,glycan array binding signal (z-score),[35],-0.405
same,glycan array binding signal (z-score),[36],-0.135
same,glycan array binding signal (z-score),[37],1.76
same,glycan array binding signal (z-score),[38],-0.539
same,glycan array binding signal (z-score),[39],-0.263
same,glycan array binding signal (z-score),[40],-0.157
same,glycan array binding signal (z-score),[41],-0.466
